# Bioassay records (PubChem)
# DAX1 inh-1 – blocks DAX1 repression of SF-1 activated StAR promoter | HEK293T StAR-luciferase reporter, SF-1/DAX-1 repression relief | inhibition, % at 6.8 µM | actives 1.1% (n = 370,000);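 active = inhibition above the mean over all tested compounds plus 3 SD, cut at about 3.6% in these data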;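 also: 0% = DAX-1 cells with DMSO and 100% = cells lacking DAX-1 with DMSO; higher inhibition means more luminescence from relief of DAX-1 repression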
# DAX1 inh-2 – inhibits human nuclear receptor DAX1. P51843. HEK293 Gal4-DAX1 luciferase reporter, luminescence. inhibition, % at 6.75 µM. actives 0.99% (n = 340,000). AID 504766;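 active = inhibition above the mean over all tested compounds plus 3 SD, cut at about 4.2% in these data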;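 also: 0% = DAX1-transfected cells with DMSO and 100% = empty-vector control cells with DMSO; inhibition shows as a rise in luminescence from relieved DAX1 repression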
# Target sequence (P51843 207-470 limits assumed): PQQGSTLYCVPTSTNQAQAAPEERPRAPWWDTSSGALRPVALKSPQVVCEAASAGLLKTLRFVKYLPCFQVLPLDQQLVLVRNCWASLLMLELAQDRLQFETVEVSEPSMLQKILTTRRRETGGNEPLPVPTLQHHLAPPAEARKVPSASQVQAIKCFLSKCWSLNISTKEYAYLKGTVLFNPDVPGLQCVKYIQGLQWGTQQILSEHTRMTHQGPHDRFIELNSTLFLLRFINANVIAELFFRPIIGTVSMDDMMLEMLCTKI
# hgDAF12 agonist – agonists of H. glycines DAF-12 nuclear receptor; HEK293 GAL4-hgDAF12 UAS-luciferase reporter, agonist luminescence; normalized to butyrate control; AID 687014; activation, % at 6.8 µM; actives 1.8% (n = 370,000);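 active = activation above a cutoff set at the mean of all screened compounds plus 3 SD, cut at about 10% in these data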;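 also: 0% = DMSO wells and 100% = sodium butyrate wells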
# Wee1 degr inh – blocks degradation of human Wee1 kinase; reporter increase, % at 5 µM; HeLa Luc-Wee1K328M stability, luciferase luminescence; 100% = proteasome inhibitor MG132 effect; actives 1.2% (n = 220,000); P30291;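 active = activation above the mean of all tested compounds plus 3 SD, set per screening run, cut at about 8.8% in these data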;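 also: cells exposed to compound for 20 h before luminescence read; 0% = DMSO alone and 100% = MG132 at 30 µM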
# ssDAF12 agonist – activators of S. stercoralis DAF-12 nuclear receptor; activation, % at 6.8 µM; AID 652126; HEK293 ssDAF-12/GRIP1 lit1-tk-luc reporter, luminescence; % of 3 µM dafachronic acid response; actives 1% (n = 370,000);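 active = activation above the mean over all tested compounds plus 3 SD, cut at about 0.9% in these data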;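 also: 0% = DMSO-only wells and 100% = 3 µM delta7-dafachronic acid wells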
# hcDAF12 agonist – activators of H. contortus DAF-12 nuclear receptor. HEK293 hcDAF-12 lit1-tk-luc reporter, luminescence; 0% DMSO, 100% Δ7-dafachronic acid. activation, % at 6.8 µM. actives 1.4% (n = 370,000). AID 652067;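 active = activation above the mean of all tested compounds plus 3 SD, cut at about 5.5% in these data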;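 also: 100% = response to 3 µM Δ7-dafachronic acid high control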
# LXRb hcDAF ctr – LXR-beta agonism as hcDAF-12 counter-screen. shares compounds with hcDAF12 agonist. HEK293 Gal4-LXR tk-luc reporter, luminescence, 24 h; normalized: DMSO 0%, positive control 100%. activation, % at 6.8 µM. 3,400 tested, under 10 active. AID 743027;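 active = mean percent activation of the reporter above a cutoff set as the average over tested compounds plus their standard deviation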
# Target sequence (P55055 whole entry, looked up, the tested form may be a part): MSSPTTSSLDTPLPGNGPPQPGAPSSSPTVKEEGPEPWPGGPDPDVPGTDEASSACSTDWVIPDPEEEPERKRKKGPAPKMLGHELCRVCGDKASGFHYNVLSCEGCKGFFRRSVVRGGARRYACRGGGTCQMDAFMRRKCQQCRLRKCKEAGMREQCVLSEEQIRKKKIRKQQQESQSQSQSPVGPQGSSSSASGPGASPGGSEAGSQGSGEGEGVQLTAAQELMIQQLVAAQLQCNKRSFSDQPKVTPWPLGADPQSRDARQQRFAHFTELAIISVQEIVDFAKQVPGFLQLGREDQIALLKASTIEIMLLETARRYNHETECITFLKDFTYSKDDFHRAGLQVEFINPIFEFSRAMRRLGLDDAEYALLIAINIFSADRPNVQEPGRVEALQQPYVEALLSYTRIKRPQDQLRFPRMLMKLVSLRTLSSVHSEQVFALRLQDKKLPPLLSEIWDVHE
# hcDAF12 ag – hcDAF-12 agonism, confirmation assay | actives 61% (n = 3,400) | HEK293 hcDAF-12 lit1-tk-luc reporter, luminescence; % of Δ7-dafachronic acid response | activation, % at 6.8 µM | shares compounds with hcDAF12 agonist | AID 743032;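 active = mean activation across triplicate tests above the threshold derived from the earlier primary screen, cut at about 5.5% in these data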;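 also: 0% = DMSO only wells and 100% = 3 µM Δ7-dafachronic acid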
# hgDAF12 conf – hgDAF-12 agonism, confirmation assay | HEK293 GAL4-hgDAF12 luciferase reporter, agonist mode; percent of butyrate response | activation, % at 6.8 µM | shares compounds with hgDAF12 agonist | actives 80% (n = 3,300) | AID 743050;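 active = mean activation over triplicate wells above the hit cutoff derived from the earlier primary screen, cut at about 11% in these data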;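 also: 0% = DMSO low control and 100% = 2 mM sodium butyrate high control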
# LXR ag 2 – activates human LXR-beta, counter-screen for DAF-12 agonists; activation, % at 6.8 µM; 3,300 tested, under 10 active; AID 743051; shares compounds with hgDAF12 agonist; HEK293 Gal4-LXR luciferase reporter, 24 h;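 active = mean activation of the triplicate above a set limit carried over from the primary screen, none filed active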
# Starred values were filed as active, the others as inactive; nt = not tested or not shown. Rows were chosen to be rich in hits. Some 4.6% of all compounds tested hit in one or more screens of this group.
SMILES,DAX1 inh-1,DAX1 inh-2,hgDAF12 agonist,Wee1 degr inh,ssDAF12 agonist,hcDAF12 agonist,LXRb hcDAF ctr,hcDAF12 ag,hgDAF12 conf,LXR ag 2
CC(=O)Nc1c(O)nc(SCC(=O)Nc2ccc(C(C)=O)cc2)[nH]c1=O,-0.4,0.9,14.4*,-0.9,-0.7,2.8,nt,nt,11.7*,0.2
Nc1nc(-c2cc(-c3ccccc3)no2)cs1,2.4,3.7,17.9*,nt,0.7,7.9*,1.3,5.4,20.9*,0.9
CCOc1ncccc1C(=O)Nc1nc(SC)ns1,0.9,2.0,14.2*,-0.2,0.3,6.9*,0.2,6.1*,10.8*,0.4
O=C(Nc1ncccc1Cl)c1cc2ccccc2o1,2.1,2.4,16.4*,nt,0.8,7.3*,1.0,6.2*,17.6*,0.7
Cc1cc(OCc2nc3ccccc3s2)ccc1N,2.2,2.5,14.4*,0.8,2.0*,13.2*,1.5,13.9*,18.5*,0.8
Cc1ccccc1NC(=S)c1ccc2ccccc2n1,1.0,1.1,13.3*,nt,1.3*,14.2*,0.3,7.9*,13.5*,0.5
Cc1ccnc(NC(=O)c2cc3cc(F)ccc3s2)c1,3.3,2.4,21.9*,nt,2.4*,9.9*,1.6,8.4*,19.2*,1.1
O=C(c1cc(-c2ccc(O)cc2)on1)N1CCCCCC1,2.5,5.1*,13.7*,nt,0.1,6.8*,0.7,3.5,16.7*,0.7
O=C(NCCc1ccc(Cl)cc1)c1ccc2nc[nH]c2c1,-0.5,1.5,3.0,-0.1,-1.8,-0.7,nt,nt,nt,nt
COc1cc(C(=O)Nc2ccc(O)cc2C(=O)O)ccc1OC(C)=O,-0.1,-0.7,-0.1,-0.3,-2.0,-0.4,nt,nt,nt,nt
N#C/C(=C\c1ccc(OCc2ccc(C(=O)O)cc2)cc1)C(=O)N1CCOCC1,3.5,-6.2,18.6*,-3.6,1.6*,14.4*,1.4,7.8*,20.5*,1.0
COCCN(Cc1nc(-c2ccc(-c3ccccc3)cc2)oc1C)C(C)C,1.5,-4.3,15.0*,nt,1.1*,10.4*,1.5,7.5*,17.9*,1.1
Cc1[nH]nc(N)c1N=Nc1ccc(Br)cc1,0.6,nt,5.5,2.0,-1.2,0.7,nt,nt,nt,nt
C/C(=N/NC(=O)c1ccccc1)C(=O)O,0.7,0.4,-1.2,1.4,-0.8,1.0,nt,nt,nt,nt
COc1ccc(C(O)c2ncc(-c3ccccc3Cl)[nH]2)cc1F (centres undefined),-1.0,nt,-1.5,nt,-0.4,-0.7,nt,nt,nt,nt
COc1cccc(-c2cccc(NC(=O)C3CCN(CC4CCOC4)CC3)c2)c1 (centres undefined),1.2,0.4,5.1,nt,-0.2,2.6,nt,nt,nt,nt
Cc1cc(C(=O)COC(=O)c2nccnc2N)c(C)n1C,2.1,0.8,8.0,0.0,-1.2,3.4,nt,nt,nt,nt
O=C(c1cc(-c2ccc(Cl)cc2Cl)on1)N1CCCCCC1,3.3,3.7,16.0*,nt,0.3,8.8*,2.0,8.3*,18.2*,0.8
CC1(C)SC(C)(C)N(C=O)C1C(=O)O (centres undefined),-0.3,0.4,2.0,nt,-0.9,-1.6,nt,nt,nt,nt
Cn1ccnc1SCC(=O)Nc1sccc1C#N,1.4,0.8,1.0,5.1,-0.7,1.5,nt,nt,nt,nt
Cc1cc(NC(=O)c2cnc3ccccn3c2=O)no1,nt,nt,nt,2.6,nt,nt,nt,nt,nt,nt
c1ccc(SCc2nc3ccccc3s2)nc1,2.4,3.0,13.6*,nt,4.5*,15.2*,0.9,7.8*,16.3*,0.8
COc1cc(C)ccc1C(=O)N1CCC(Oc2cccnc2)CC1,0.5,nt,3.4,nt,-1.1,-2.7,nt,nt,nt,nt
FC(F)(F)c1ccccc1Cc1c(-c2ccc(Cl)cc2)nc2ccc(Br)cn12,1.3,nt,4.9,nt,-1.1,0.5,nt,nt,nt,nt
CCN(C[C@H]1N[C@@](C)(C(=O)OC)[C@H]2C(=O)N(C)C(=O)[C@@H]12)C(=O)c1ccc(C(C)(C)C)cc1,-0.5,0.2,1.3,nt,-0.5,-1.1,nt,nt,nt,nt
SMILES,DAX1 inh-1,DAX1 inh-2,hgDAF12 agonist,Wee1 degr inh,ssDAF12 agonist,hcDAF12 agonist,LXRb hcDAF ctr,hcDAF12 ag,hgDAF12 conf,LXR ag 2
CC(Oc1ccc(C#N)cc1)C(=O)N1CC=C(c2ccccc2)CC1 (centres undefined),-0.5,-0.5,-0.8,nt,-0.9,-0.5,nt,nt,nt,nt
O=S(=O)(NC(CO)Cc1ccccc1)c1ccc(Br)cc1F (centres undefined),0.7,0.7,5.8,nt,-1.0,-0.2,nt,nt,nt,nt
Cc1c(C(=O)O/N=C(\N)c2ccccn2)cccc1[N+](=O)[O-],1.6,2.4,17.2*,2.1,3.0*,15.8*,1.0,10.4*,19.9*,0.9
CCOC(=O)C(C)Sc1nnc(NC(=O)c2ccc3c(c2)OCO3)s1 (centres undefined),-0.6,0.5,2.2,2.0,-2.3,-0.8,nt,nt,nt,nt
CC(C)(C)c1ccc(OCCn2ccccc2=O)cc1,2.9,1.2,15.6*,3.6,-0.1,6.2*,nt,nt,17.3*,0.7
O=C(Nc1ccccc1)c1cc2ccccc2o1,3.5,-0.6,18.6*,-0.3,1.9*,12.8*,1.8,17.0*,22.0*,1.2
CCOC(=O)[C@@]12CCCC=C1N(CCc1ccc(Cl)cc1)C(=O)[C@H]2CC(=O)NCc1cccc(C(F)(F)F)c1,-1.1,nt,4.0,nt,-1.9,-2.5,nt,nt,nt,nt
COC1=C/C(=C/c2c(O)c(C#N)c3ccccn23)C=CC1=O,2.2,3.7,13.6*,3.7,0.9*,11.2*,0.0,3.6,11.2*,0.3
COc1ccc2oc(C(=O)c3ccccc3)c(N)c2c1,3.5,nt,15.2*,1.4,0.9,7.4*,1.7,6.7*,20.1*,0.9
CC(Sc1nc(N)cc(=O)[nH]1)C(=O)NNC(=O)c1cccc(Cl)c1 (centres undefined),0.9,1.3,7.6,nt,-0.7,1.7,nt,nt,nt,nt
CC(C)NC(=O)C1Cc2c(-c3ccc(Cl)cc3)ccnc2O1 (centres undefined),-0.5,nt,0.5,nt,-1.8,-1.1,nt,nt,nt,nt
